According to PubChem BioAssay (NCI):
Compounds without any hit were thinned out: in the full panel of roughly 83,000, 20% have a hit.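 Results are percent growth after 48 hours of single-concentration exposure. 100 means growth as in untreated cells, lower positive values show inhibition; negative values down to -100 show cell death.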 Values without a mark were called inactive. The source made the active and inactive calls. The calls were made as follows: active = growth percent below 10; inactive = the rest.

How the values were obtained:
Assay in all cases: NCI-60 one-dose screen, 48 h (100 = growth as untreated, 0 = no growth, -100 = all killed)
Conditions in all cases: 10 µM
[1] = tested on: NCI-H23 lung
[2] = tested on: NCI-H226 lung
[3] = tested on: HOP-62 NSCLC
[4] = tested on: NCI-H460 lung
[5] = tested on: HOP-92 NSCLC
[6] = tested on: NCI-H522 lung
[7] = tested on: A549/ATCC NSCLC
[8] = tested on: 786-0 renal
[9] = tested on: COLO 205 colon
[10] = tested on: DU-145 prostate
[11] = tested on: K-562 leukemia
[12] = tested on: MALME-3M melanoma
[13] = tested on: MDA-MB-231 breast
[14] = tested on: RXF 393 renal
[15] = tested on: SF-268 CNS
[16] = tested on: SF-295 CNS
[17] = tested on: SF-539 CNS
[18] = tested on: M14 melanoma
[19] = tested on: UACC-257 melanoma

Structure (SMILES)	growth [1] [%]	growth [2]	growth [3] [%]	growth [4]	growth [5] [%]	growth [6]	growth [7] [%]	growth [8]	growth [9]	growth [10] [%]	growth [11]	growth [12]	growth [13] [%]	growth [14]	growth [15] [%]	growth [16]	growth [17]	growth [18]	growth [19] [%]
CC(C)(C)c1ccc(S(=O)(=O)Oc2ccc(NC(=O)C3CCCCC3)cc2)cc1	23	45.4%	88.7	44.2%	39.6	25.4%	41.5	55.4%	32.4%	59.2	27%	78.9%	72	65.1%	70.6	22.8%	73.2%	60.1%	–
CNC(=O)c1cn2c3c(c(N4CCN(C)CC4)c(F)cc3c1=O)OC[C@@H]2C	96.3	93%	94.5	103%	98.5	90.4%	95.7	96.2%	110%	104	102%	106%	102	103%	97	98.7%	105%	106%	–
Cc1cc(CSc2ccccc2C(=O)N2CC=C(c3ccccc3)CC2)on1	89.4	88.4%	92.2	100%	93.4	75.3%	94.6	94.5%	107%	107	89.1%	95.8%	95.3	107%	108	99.6%	92.9%	108%	–
O=C(O)Cc1ccc(O)c(O)c1	103	98.2%	99.3	100%	109	106%	102	105%	103%	113	102%	–	99.2	94.2%	97.6	102%	89.9%	96.5%	110
O=C(Nc1ccc(OS(=O)(=O)c2ccccc2)cc1)C1CCCCC1	88	87%	94.5	99.8%	98.5	75.4%	90.5	89.9%	97%	92.8	60.6%	81.9%	73.1	87.5%	90.2	89.7%	80.4%	70.3%	–
COc1cc2ncnc(NC3CCC(O)CC3)c2cc1OC (stereo not drawn)	91.2	92.7%	99.2	102%	89.7	81.6%	85.9	85.5%	102%	102	58.2%	103%	93.7	102%	101	94.9%	95.4%	98.8%	–
CNC(=O)c1cn(C2CC2)c2cc(N3CCN(C(=O)c4cc(OC)c(OC)c(OC)c4)CC3)c(F)cc2c1=O	93.7	93%	90.8	106%	92.3	90%	94.6	93.4%	105%	104	104%	103%	98.2	112%	96.8	98%	98.9%	109%	–
CCC(C)[C@H](NC(C)=O)C(=O)N[C@@H](CCCNC(=N)N)C(=O)N[C@@H](CCCCN)C(=O)N[C@@H](CC1CCC(O)CC1)C(=O)NC(C(=O)N[C@@H](CCSC)C(=O)N[C@@H](CCCNC(=N)N)C(=O)N[C@@]1(C)CCC/C=C\CCC[C@@](C)(C(=O)NC(C(=O)N[C@@H](CCC(=O)O)C(=O)N[C@@H](CC(C)C)C(=O)N[C@H](C(=O)N[C@@H](CCC(=O)O)C(N)=O)C(C)C)[C@@H](C)O)NC(=O)[C@H](CCC(N)=O)NC(=O)[C@H](CC(C)C)NC(=O)[C@H](CC(C)C)NC1=O)[C@@H](C)O (stereo partly drawn)	106	108%	108	103%	103	102%	96.3	98.7%	89.9%	93.7	95.4%	102%	98.8	86.4%	47.9	101%	97.7%	75.6%	–
O=C(CCCSc1nc(-c2ccc(Cl)cc2)cc(-c2ccc(Cl)cc2)n1)NO	13.2	2.42% (active)	15.4	0.534% (active)	28	6% (active)	10.2	6.25% (active)	9.44% (active)	15.1	5.07% (active)	2.37% (active)	14.6	-15.3% (active)	11.6	-4.84% (active)	-23% (active)	-15.5% (active)	13.2
